# Screening data: PubChem, National Center for Advancing Translational Sciences (NCATS)
# Luciferase inh: Firefly luciferase inhibition profiling of diverse chemical library using quantitative high-throughput screening; purified P. pyralis luciferase, luminescence, biochemical; 2.5% of 76,000 active; AID 1347043, 2019; Potency, µM (titrated, usually from 115 µM), actives largely listed as inhibitors; further: nearly all actives have a fitted effect of over 65% in size
#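 FLuc 10nM, D-luciferin 10uM, ATP 10uM, Mg acetate 10mM, Tris acetate pH 7.5, Tween/BSA; cpd qHTS; enzyme added last; CCD luminescence.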
# HEK293 tox: Cytotoxic Profiling in HEK 293 Cell Line of Diverse Libraries Using Quantitative High-Throughput Screening. Potency, µM (series often up to 115 µM), inactives show at the highest dose activity change, negative = cytotoxicity, hits mostly inhibitors. HEK 293 viability, ATP luminescence (CellTiter-Glo), 48-72 h. 6.6% of 94,000 active; further: nearly all actives have a fitted effect of over 60% in size
#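 Cells seeded first (HEK 293, 250 cells/well), then compound added by pintool. Incubation ran 48 or 72 hr at 37 degree Celsius. CellTiter-Glo was added and luminescence imaged after 10 min at room temperature.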
# 3T3 cytotox: Cytotoxic Profiling in NIH 3T3 Cell Line of Diverse Libraries Using Quantitative High-Throughput Screening; Potency, µM (highest dose often 96.7 µM), without a hit: at the highest dose activity change, negative = cytotoxicity, usual class: inhibitors; NIH 3T3 viability, CellTiter-Glo ATP luminescence, 48-72 h; AID 1345082, 2018; 4.3% of 94,000 active; further: nearly all actives have a fitted effect of over 55% in size
#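 Cells were seeded at 400 per well, treated with pin-transferred compound, and kept 48 or 72 hr at 37 °C before CellTiter-Glo addition and luminescence imaging of cellular ATP.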
# hNpr1 antagonist: Natriuretic polypeptide receptor (hNpr1) antagonism - Primary qHTS. Atrial natriuretic peptide receptor 1 (Homo sapiens), P16066. HEK293 hNpr1 GloSensor cGMP, ANP-stimulated luminescence. Potency, µM (doses to about 46.3 µM), for inactives: at the top dose activity change, negative = inhibition, most hits filed as inhibitors. 1.6% of 76,000 active. AID 1347048, 2019; calls by dose curve; further: nearly all actives have a fitted effect of over 60% in size
# Target sequence (P16066 whole entry, looked up): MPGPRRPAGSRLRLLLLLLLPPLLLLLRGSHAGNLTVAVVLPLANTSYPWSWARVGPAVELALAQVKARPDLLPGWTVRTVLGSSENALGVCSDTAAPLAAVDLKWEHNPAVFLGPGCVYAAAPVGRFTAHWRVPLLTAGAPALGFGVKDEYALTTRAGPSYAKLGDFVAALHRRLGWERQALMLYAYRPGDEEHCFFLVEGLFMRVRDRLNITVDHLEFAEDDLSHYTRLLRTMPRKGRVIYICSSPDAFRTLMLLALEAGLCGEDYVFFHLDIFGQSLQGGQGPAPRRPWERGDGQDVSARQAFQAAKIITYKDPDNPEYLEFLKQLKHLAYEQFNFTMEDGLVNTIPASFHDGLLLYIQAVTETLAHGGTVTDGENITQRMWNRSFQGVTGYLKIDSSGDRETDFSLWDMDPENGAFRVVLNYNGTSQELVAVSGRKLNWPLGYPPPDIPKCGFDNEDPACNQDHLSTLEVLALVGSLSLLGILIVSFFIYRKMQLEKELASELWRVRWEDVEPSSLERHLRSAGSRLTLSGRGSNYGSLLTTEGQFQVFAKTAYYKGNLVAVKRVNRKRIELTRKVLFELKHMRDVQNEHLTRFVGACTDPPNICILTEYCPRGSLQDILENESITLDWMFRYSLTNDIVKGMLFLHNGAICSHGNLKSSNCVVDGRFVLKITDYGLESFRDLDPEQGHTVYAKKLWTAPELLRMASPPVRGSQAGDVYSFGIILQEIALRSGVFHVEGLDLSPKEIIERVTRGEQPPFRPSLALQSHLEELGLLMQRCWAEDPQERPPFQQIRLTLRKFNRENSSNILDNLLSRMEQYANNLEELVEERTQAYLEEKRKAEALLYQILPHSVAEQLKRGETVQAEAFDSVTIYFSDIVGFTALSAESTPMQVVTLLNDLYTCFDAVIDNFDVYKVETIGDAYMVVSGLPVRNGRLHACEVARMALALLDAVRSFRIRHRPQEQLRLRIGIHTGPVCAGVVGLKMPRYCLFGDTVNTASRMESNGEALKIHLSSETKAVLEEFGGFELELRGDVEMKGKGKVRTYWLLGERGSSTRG
#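 Compound pre-incubated 30 min at room temperature on GloSensor-loaded HEK293 cells stably carrying hNpr1 and the pGS-40F cGMP biosensor. Stimulation uses hNppA at 0.1 nM final; luminescence is taken at baseline and 20 min post-agonist.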
# Numbers without * were called inactive; i = inactive; ? = inconclusive; . = no result shown; [ ] = dose if it differs, or a comment. Compounds with a hit are over-represented: about 11% of the library has one in this group of screens. Unless noted, the call rests on the fitted dose curve; in most records, active means well fitted curve in the direction sought with a large enough effect; inconclusive means small, poorly fitted or top-dose-only effect, or another doubt; inactive means no such curve, though single readings can be large; an effect the other way counts as inactive or inconclusive. On the % scale 0 is the no-effect control and ±100 the full control effect; potency means the concentration at half of the fitted maximal effect.
SMILES,Luciferase inh,HEK293 tox,3T3 cytotox,hNpr1 antagonist
Cc1ccc([S+](=O)([O-])NC[C@@H]2CC[C@H]3C[C@@H]2C3(C)C)cc1,i,?,?,?
O=C(N1CCC[C@H]1c1nc(-c2ccccc2Cl)no1)C1(c2ccccc2)CC1,22.4µM*,?,?,-19.1%
COc1ccc2c(c1)CCN=C2C[C@H]1CN(C(=O)C2CC2)CC[C@H]1CC(=O)O,i,2.6%[172 µM],i,1.8%[70.6 µM]
c1cc(-c2noc(C3CCOCC3)n2)ccc1OC1CNC1,?,-19.4%,-7.3%,6.9%
O=C1NCCCCCCN(C(=O)c2ccco2)[C@H]2C[C@H](C(=O)N3CCc4ccccc4C3)C[C@@H]12,i,-25.9%,-1.9%,0.2%
COc1ccc(-c2ccc3ncn(C4CC4)c(=O)c3n2)cc1OC,63.1µM*,?,39.8µM*,3.5%[70.6 µM]
Cc1cc(C2CC(C(=O)NCc3ccc4c(c3)OCO4)CN(C(=O)c3ccccc3)C2)ccc1F (centres undefined),i,?,?,-16.8%
CN1C[C@@H](NS(=O)(=O)c2ccccc2)C[C@H]1c1nc(-c2ccccn2)no1,22.4µM*,-26.8%[172 µM],?,-27.7%[70.6 µM]
C[S+](=O)([O-])NCCNC(=O)c1ccc(-c2cncnc2)cc1,.,3.8%[172 µM],i,.
OC1(c2csc(CN3CCc4ccccc4C3)n2)CCN(C2CCC2)CC1,i,70.8µM*,100µM*,3.6%[70.6 µM]
COc1ccc(CN2CCC(N3Cc4cccn4C3=O)CC2)cc1,.,?,-14.0%,.
Cc1ccc(-c2cn3c(n2)CO[C@@H](CNC(=O)c2ccccc2)C3)cc1,?,?,-8.9%[138 µM],0.9%[70.6 µM]
O=C(Nc1cc(F)c(F)c(F)c1)N1CCC(OC2CCN(Cc3ccccc3)CC2)CC1,i,?,35.5µM*,-16.3%
CCOCCOC1CCN(C(=O)c2cccc(F)c2)CC1,i,8.5%,i,-0.6%
CC(C)(C)c1ccc(-c2cc(C[C@H]3CNCC[C@H]3CC(=O)NCc3cccnc3)no2)cc1,i,?,20µM*,7.0%
COc1ccccc1-c1cnc(Nc2ccccc2)c2c1CCO2,i,?,?,-22.8%[70.6 µM]
CCCc1ccc([S+](=O)([O-])N2CCC3(CC2)CNC(=O)C3CO)cc1 (centres undefined),.,?,-15.7%,.
Clc1cccc(-c2cnc([C@@H]3COCCN3Cc3ccccc3)[nH]2)c1,i,100µM*,79.4µM*,?
COc1ccccc1-c1cc(C(=O)Nc2ccc(Cl)cc2)c2cnn(C)c2n1,.,22.4µM*,?,.
Cc1nn2c(c1-c1ccnn1C(C)C)N(C(=O)COc1ccccc1C(N)=O)CCC2,i,-0.2%[172 µM],28.2µM*,14.3%[70.6 µM]
NC(=O)c1cccc(-c2cc3c(cn2)CN(CCc2ccccc2)CCN3)c1,?,?,89.1µM*,-6.3%[70.6 µM]
O=C(NCc1cccnc1)c1ccc(N2CC3CC(C2)[C@H]2CCCC(=O)N2C3)nc1 (some centres undefined),i,10.0%,5.01µM*,-2.8%
COc1cccc(CNC(=O)c2ccc3c(c2)N(C(=O)c2ccc(F)cc2)CC3)c1,i,?,?,-11.0%
Cc1nccn1CCNC(=O)CCC[C@@H]1[C@H]2CCCN3CCC[C@@H](CN1C(=O)c1cccnc1)[C@@H]23,i,7.2%,i,8.6%
NC(=O)CN1CCCC(c2nc(-c3cn4ccccc4n3)no2)C1 (centres undefined),i,0.4%,-19.6%,-2.1%
SMILES,Luciferase inh,HEK293 tox,3T3 cytotox,hNpr1 antagonist
O[C@H]1CN[C@H](c2nc(-c3ccc(OC(F)(F)F)cc3)no2)C1,31.6µM*,?,-25.8%[174 µM],-17.9%[70.6 µM]
Cc1ccc(-c2cn3c(n2)CO[C@@H](CNCc2ccccc2Cl)C3)cc1,i,89.1µM*,89.1µM*,?
CN(Cc1cccnc1)C1CN(C(=O)c2ccccc2F)C1,.,-0.5%,i,.
COc1ccc(Cc2nnc3ccc(C(=O)NCCc4ccc(Cl)cc4)cn23)cc1,.,89.1µM*,?,.
O=C(O)c1cccc(CN2CC(COc3ccccc3)C3(C2)CN(c2ccccc2)C3)c1 (centres undefined),i,?,-19.7%[138 µM],-3.3%[70.6 µM]
C[S+](=O)([O-])CCn1ncc2cc(OCc3cccc(-c4cccc(CO)c4)c3)ccc21,?,50.1µM*,?,?
Cc1cc(C)cc(NC(=O)c2cc(-c3ccc[nH]3)n[nH]2)c1,20µM*,?,?,-3.4%
CCCCCC(=O)Nc1nc2c(s1)C[C@@H]1[C@](C)(CO)[C@H](O)CC[C@@]1(C)[C@@H]2CC(=O)NCCOC,i,-1.0%,-2.0%,2.1%
O=C(c1cccnc1)N1CCN(c2ccc3nnc(C4CC4)n3n2)CC1,.,2.1%,-26.5%,.
CC(C)(C)c1ccc(-c2cc(C[C@H]3CNCC[C@H]3CC(=O)NCCN3CCOCC3)no2)cc1,i,39.8µM*,50.1µM*,-2.3%
Fc1ccc(CNC[C@H]2Cn3c(-c4ccc(Cl)cc4)cnc3CO2)cc1,i,79.4µM*,?,?
CC1=C[C@@H](CN2C(=O)C(C)=C(C)C2=O)[C@H](C(C)C)C[C@H]1Cc1nc2c(C)cccc2[nH]1,i,35.5µM*,22.4µM*,?
Cn1cnc(C(=O)NC2CCN(C(=O)N3CC4CC(C3)[C@H]3CCCC(=O)N3C4)CC2)c1 (some centres undefined),i,-1.3%,-23.7%,-4.2%
COc1ccc(CN2CCc3nc(C(=O)Nc4cccnc4)oc3CC2)cc1OC,i,?,?,-16.8%[70.6 µM]
O=C(O)c1ccc([S+](=O)([O-])N2CC(COc3ccccc3)C3(CN(c4ccccc4)C3)C2)cc1 (centres undefined),i,-32.2%,31.6µM*,-13.5%
COc1cc(-c2ccnc3nc(Cc4cc(F)cc(F)c4)nn23)cc(OC)c1OC,i,?,?,-0.2%
CCn1ccc(C(=O)N2CCC(F)(c3nc(-c4ccncc4)no3)CC2)n1,i,?,-12.2%,-13.2%
O=C(NCc1cccc(Cl)c1)c1noc(-c2ccc3c(c2)OCO3)n1,?,39.8µM*,?,0.8%
O=C(NC1CCCN(c2cc(-c3ccc(F)cc3)[nH]n2)C1)c1ccccn1 (centres undefined),?,?,?,-3.2%
COc1ccc(CNC(=O)CC[C@]23CC[C@](C)(O)C[C@H]2C(C)(C)C[C@@H]3NC(=O)c2cccc(F)c2)cc1,i,?,?,5.0%
COc1ccc(Nc2cc3c(cn2)CN(Cc2ccncc2)CCN3)cc1OC,i,?,?,-1.3%[70.6 µM]
CC(C)c1noc(C2CCCN2C(=O)c2cc(-c3cccs3)n(C)n2)n1 (centres undefined),31.6µM*,-28.8%,-21.8%,1.0%
CN(c1cc(=O)c2ccnc(-c3cncnc3)c2o1)C1CCOCC1,i,i,79.4µM*,1.2%[70.6 µM]
COc1ccc(-c2noc([C@@H]3C[C@H](NS(=O)(=O)c4ccc(OC)cc4)CN3C)n2)cc1,22.4µM*,39.8µM*,?,?
